Among the data in PubChem BioAssay (NCI) are growth values, retold here.

Common to all, as to assay: NCI-60 one-dose screen, 48 h (100 = growth as untreated, 0 = no growth, -100 = all killed)
Experiment [1] has as its system SR leukemia. Conditions: 10 µM.
In experiment [2] the test system is RPMI-8226 leukemia. The note with it: 10 µM.
In experiment [3] the test system is OVCAR-8 ovarian. Conditions: 10 µM.
Experiment [4] concerns OVCAR-5 ovarian. The note with it: 10 µM.
Experiment [5] has as its system OVCAR-4 ovarian. Conditions: 10 µM.
For experiment [6], the system named is SK-OV-3 ovarian. The note with it: 10 µM.
For experiment [7], the system named is IGROV1 ovarian. Conditions: 10 µM.
Experiment [8] concerns OVCAR-3 ovarian. Conditions: 10 µM.
In experiment [9] the test system is HS 578T breast. The note with it: 10 µM.
Experiment [10] has as its system NCI/ADR-RES ovarian. The note with it: 10 µM.
The subject of experiment [11] is T-47D breast. Conditions: 10 µM.
The test system of experiment [12] is BT-549 breast. Conditions: 10 µM.
Experiment [13] deals with MDA-MB-435 melanoma. Conditions: 10 µM.
For experiment [14], the system named is SW-620 colon. Conditions: 10 µM.
Experiment [15] has as its system MCF7 breast. The note with it: 10 µM unless noted.
The test system of experiment [16] is HCT-116 colon. Conditions: 10 µM.
Experiment [17] relates to HCC-2998 colon. The note with it: 10 µM.
For experiment [18], the system named is KM12 colon. Conditions: 10 µM.

Molecules are shown by their SMILES. This is part of a sample that, as a whole, favours compounds with a hit. Of some 83,000 tested, about 20% had one in any assay.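 Single-dose data. Exposure time 48 hours. Values below 10 considered active.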 A number with no mark means an inactive call. Activity calls are given as the source filed them.

For `O=[N+]([O-])c1cccc(C(F)(F)F)c1`, the growth is 127% in experiment [1]; 107% in [2]; 106% in experiment [3]; 97% in experiment [4]; 103% in [5]; 106% in [6]. Besides, the growth is 105% in experiment [7]; 117% in experiment [8]; 103% in experiment [9]; 106% in experiment [10]; 105% in experiment [11]; 103% in experiment [12]. Also, the growth in experiment [13] is 107%; in [14] it was 92.6%; in [15] it was 85.4%; in experiment [16] it was 99.1%; in experiment [17], 103%.
Regarding `Cc1ccc(C(=O)N/N=C/c2ccc3c(c2)OCO3)cc1`, the growth in experiment [1] is 78%; in experiment [2], 94.3%; in [3], 102%; in [4] it was 103%; in experiment [5], 99.5%; in [6], 93.4%. Further, the growth in [7] was 105%; in experiment [8], 116%; in [9], 115%; in experiment [10] it was 91.3%; in experiment [11], 94.7%; in experiment [12] it was 107%. In addition, the growth in experiment [13] was 92.7%; in experiment [14] it was 106%; in experiment [15], 103%; in experiment [16], 92.4%; in experiment [17], 96%; in experiment [18], 82.1%.
Regarding `Clc1ccc(-c2n[nH]c3c2Cc2ccccc2-3)cc1Cl`, the growth was 112% in [1]; 57.9% in experiment [2]; 110% in experiment [3]; 111% in [4]; 99.9% in [5]; 99.4% in [6]. Besides, the growth in experiment [7] was 63%; in experiment [8] it was 110%; in experiment [9], 110%; in experiment [10], 95.1%; in [11], 29%; in [12] it was 97.6%. Further, the growth in experiment [13] is 107%; in experiment [14] it was 111%; in experiment [15], 35.4%; in [16] it was 90.8%; in experiment [17] it was 92.2%; in experiment [18], 102%.
Turning to `Cc1nc2c(ccc3ccccc32)s1`, the growth in experiment [1] was 91.3%; in [2], 100%; in experiment [3], 94.1%; in [4], 102%; in experiment [5] it was 108%; in experiment [6] it was 107%. The growth in experiment [7] was 109%; in experiment [8] it was 121%; in [9], 106%; in experiment [10] it was 108%; in [11], 102%; in experiment [12] it was 109%. Besides, the growth in [13] was 115%; in experiment [14], 107%; in experiment [15], 99.2%; in [16], 103%; in [17], 75.1%; in [18], 117%.
Take `C/C(=N\NC(=O)c1ccccc1N)c1ccccc1O`: the growth in experiment [1] was 35.3%; in experiment [2] it was 52.1%; in experiment [3] it was 18.2%; in [4] it was 52.2%; in experiment [5], 6.68% (active); in experiment [6], 58.3%. Besides, the growth was 36.3% in experiment [7]; 12.4% in [8]; 97.8% in experiment [9]; 26.7% in experiment [10]; 25.2% in experiment [11]; 72.2% in experiment [12]. For the same molecule, the growth in [13] is 57.8%; in experiment [14], 31.6%; in experiment [15], 5.19% (active); in experiment [16] it was 7.72% (active); in [17] it was 67.5%; in [18] it was 46.3%.
On to `COc1ccccc1N=Nc1c(O)ccc2cc(S(=O)(=O)O)ccc12`, for which the growth was 91.7% in [1]; 99.6% in experiment [2]; 93.2% in experiment [3]; 103% in [4]; 105% in experiment [5]; 88.8% in [6]. Further, the growth in experiment [7] was 110%; in experiment [8], 101%; in experiment [9] it was 100%; in experiment [10], 99.8%; in experiment [11], 91.4%; in experiment [12], 99.4%. In addition, the growth in [13] is 108%; in [14], 103%; in experiment [15] it was 93.2%; in experiment [16], 103%; in [17], 96.3%; in [18] it was 104%.
Turning to `COc1cc([C@@H]2c3cc4c(cc3[C@H](O)[C@H]3COC(=O)[C@H]23)OCO4)cc(OC)c1OC`, the growth was -1.68% (active) in experiment [1]; 29.7% in experiment [2]; 12.9% in experiment [3]; 40% in experiment [4]; 26.9% in [5]; 24.4% in experiment [6]. The growth in [7] was 31.6%; in experiment [8] it was -42.8% (active); in [9] it was 26.9%; in experiment [10] it was 4.7% (active); in [11] it was 65.5%; in [12], 7.33% (active). In addition, the growth was -30.3% (active) in experiment [13]; 24.5% in experiment [14]; 5.76% (active) in [15]; 2.8% (active) in [16]; -4.87% (active) in experiment [17]; -4.78% (active) in [18].
In the case of `NC(N)=Nc1cc2ccccc2c2ccccc12`, the growth in experiment [1] was 44.3%; in [2], 33.5%; in experiment [3], 45.9%; in [4], 95.8%; in experiment [5], 74.4%; in [6] it was 80.2%. In addition, the growth in experiment [7] was 65.2%; in [8], 73.1%; in experiment [9], 96.4%; in experiment [10] it was 95.1%; in [11] it was 88.1%; in experiment [12] it was 81.2%. For the same molecule, the growth was 84.8% in [13]; 76.6% in [14]; 81% in [15]; 65.9% in experiment [16]; 95.4% in experiment [17]; 81% in [18].
For `CCCCC/C=N/Nc1nc(C)cc(=O)[nH]1`, the growth in [1] was 90.4%; in experiment [2], 119%; in experiment [3] it was 100%; in [4], 104%; in [5], 107%; in experiment [6] it was 113%. The growth was 109% in [7]; 114% in [8]; 101% in experiment [9]; 99.9% in experiment [10]; 103% in experiment [11]; 109% in [12]. Also, the growth is 95.7% in experiment [13]; 104% in experiment [14]; 92.9% in experiment [15]; 101% in experiment [16]; 98.8% in experiment [17]; 106% in [18].
